Source: PubChem BioAssay (NCATS)
Inconclusive results are not listed. A number with no mark means an inactive call. Calls of active or inactive are those of the source. Calls follow the shape of the dose curve; as a rule, active = well fitted cell-killing curve with a large enough effect; inconclusive = small, poorly fitted or top-dose-only effect, or effect the other way; inactive = no such curve, though single readings can be large or run the other way.

Test: Quantitative High-Throughput drug screen in 47 multiple myeloma cell lines against the NCATS MIPE library collection: PE2_PLB cell viability assay (AID 1919869); also: nearly all actives have a fitted effect of over 35% in size
Settings: PE2_PLB myeloma cells viability, ATP luminescence, 48 h; series mostly up to 45.8 µM; viability (% of control): at the top concentration
From the text: PI: Beverly A. Mock Ph.D.
Laboratory of Cancer Biology and Genetics,
Center for Cancer Research, National Cancer Institute,
National Institute of Health, Bethesda, Maryland
Drug resistance and disease progression are common in multiple myeloma (MM) patients, underscoring the need for new therapeutic combinations. […] We hypothesized that effective combinations would reduce MYC expression and enhance p16 activity. […] These preclinical data identify potentially useful drug combinations for evaluation in drug-resistant MM and reveal potential mechanisms of combined drug sensitivity.
Described herein is the primary MIPE qHTS used to cherrypick compounds. Validated compounds were then further tested for potential synergistic activiy.
[1] Peat TJ, Gaikwad SM, Dubois W, Gyabaah-Kessie N, Zhang S, Gorjifard S, Phyo Z, Andres M, Hughitt VK, Simpson RM, Miller MA, Girvin AT, Taylor A, Williams D, D'Antonio N, Zhang Y, Rajagopalan A, Flietner E, Wilson K, Zhang X, Shinn P, Klumpp-Thomas C, McKnight C, Itkin Z, Chen L, Kazandijian D, Zhang J, Michalowski AM, Simmons JK, Keats J, Thomas CJ, Mock BA. Drug combinations identified by high-throughput screening promote cell cycle transition and upregulate Smad pathways in myeloma. Cancer Lett. 2023 Aug 1;568:216284. doi: 10.1016/j.canlet.2023.216284. Epub 2023 Jun 24. PMID: 37356470; PMCID: PMC10408729.
SEQUENCE No. (e.g., 1, 2, 3, etc.); […] (e.g., Cells, Incubation, Reagent, etc.); VALUE and DESCRIPTION.
1; Cells; 5 uL; white, solid bottom 1536-well Greiner assay plate.
2; Compounds; 23 nL; Kalypsis pin tool (Wako USA) equipped with a 1536-well pin head to transfer to the assay plates.
3; Incubation; 48 hours; 37C incubation.
4; Reagent;5uL; CellTiter Glo (Promega).
5; Detector; 425V; Luminescence; Viewlux PerkinElmer.
NOTES (numbers refer to Sequence numbers above)
1. The cell-based screening methods employed in this study were like those previously published. Briefly, the corresponding myeloma cell lines were screened in 1,536-well plates with 500 cells, 5-uL per well for inhibition of cell viability (assessed by measuring ATP levels with CellTiterGlo).
2. NCATS MIPE 4.0 library of approved and investigational drugs were added using the Kalypsis pin tool. Wells treated with DMSO only for 100% viability and media only for 0% viability were used as controls.
3. The assay plates were covered and incubated for 48 hours in a 37C, 5% CO2 incubator with controlled humidity.
4. After 48 hours, CellTilter-GloTM luminescent substrate mix (Promega) reagent was added to the assay plate and plates we incubated for 5 min at room temperature.
5. Signal was measured as median relative luminescence units on a ViewLux (PerkinElmer) multiplate reader.
[1] Heske CM, Davis MI, Baumgart JT, Wilson K, Gormally MV, Chen L, Zhang X, Ceribelli M, Duveau DY, Guha R, Ferrer M, Arnaldez FI, Ji J, Tran HL, Zhang Y, Mendoza A, Helman LJ, Thomas CJ. Matrix Screen Identifies Synergistic Combination of PARP Inhibitors and Nicotinamide Phosphoribosyltransferase (NAMPT) Inhibitors in Ewing Sarcoma. Clin Cancer Res. 2017 Dec 1;23(23):7301-7311. doi: 10.1158/1078-0432.CCR-17-1121. Epub 2017 Sep 12. PMID: 28899971; PMCID: PMC6636827.
Potency is read from the fitted curve at half-maximal effect.

Compound	Potency	viability (% of control)
Cc1cc(OCCCc2c(C(=O)O)n(Cc3cccnc3)c3c(-c4c(COc5ccc(N6CCN([S+](C)(=O)[O-])CC6)cc5)nn(C)c4C)cccc23)cc(C)c1Cl	18.7 µM (active)	–
NC(=O)c1cccc2[nH]c(-c3ccc([C@H]4CCCN4)cc3F)nc12	16.6 µM (active)	–
COc1cc2nc(-c3ccc(N4CCN(C)CC4)cc3)nc(NCCN3CCOCC3)c2cc1OC	0.148 µM (active)	–
CN1CCN(CCOc2cc(OC3CCOCC3)c3c(Nc4c(Cl)ccc5c4OCO5)ncnc3c2)CC1	23.5 µM (active)	–
O=C(O)c1c(Cl)c(Cl)c(Cl)c(Cl)c1-c1c2cc(I)c(=O)c(I)c-2oc2c(I)c(O)c(I)cc12	6.62 µM (active)	–
OC[C@H]1O[C@@H](Oc2cc(O)cc(C=Cc3ccc(O)cc3)c2)[C@H](O)[C@@H](O)[C@H]1O	–	108%
O=c1c(-c2ccc(O)cc2)coc2cc(O[C@@H]3O[C@H](CO)[C@H](O)[C@H](O)[C@H]3O)ccc12	–	99.6%
CS(=O)(=O)N(Cc1ccco1)CC(O)Cn1c2ccccc2c2ccccc21 (stereo not given)	16.6 µM (active)	–
COc1cc(O)c2c(c1)C(=O)c1cc(C)cc(O)c1C2=O	–	95.9% [at 23.2 µM]
Nc1ncnc2c1ncn2[C@@H]1O[C@H](CO)C[C@@H]1O	–	110%
COc1cc2ncnc(-n3nc(-c4ccccn4)nc3N)c2cc1OC	3.72 µM (active)	–
COc1ccc(-c2coc3cc(O)ccc3c2=O)cc1	–	93.3%
CCc1ccc(OCc2ccccc2C(=O)Nc2ccc3nc(C)cc(N)c3c2)cc1	2.35 µM (active)	–
O=c1cc(-c2ccc(O)cc2)oc2cc(O)cc(O)c12	20.9 µM (active)	–
O=C1C[C@@H](c2ccc(O)cc2)Oc2cc(O)cc(O)c21	–	99.5%
N#CC(=C(N)Sc1ccccc1N)C(C#N)=C(N)Sc1ccccc1N	18.7 µM (active)	–
CN1[C@@H]2CCC[C@@H]1CC(NC(=O)c1nn(C)c3ccccc13)C2 (stereo not given in full)	–	108%
CCOC(CN1C(=O)[C@](CC(=O)Nc2ccc(C)cc2)(NC(=O)Nc2ccc(C)cc2)c2ccccc21)OCC	23.5 µM (active)	–
COc1ccc(C2CC(c3ccccc3)=NN2c2ccc(S(N)(=O)=O)cc2)cc1 (stereo not given)	23.5 µM (active)	–
N#C[C@H]1C[C@H]2C[C@@H]2N1C(=O)[C@@H](N)C12CC3CC(CC(O)(C3)C1)C2	0.0026 µM (active)	–

Compound	Potency	viability (% of control)
CC(=O)N(C)C1(c2ccccc2)CCN(CCC[C@]2(c3ccc(Cl)c(Cl)c3)CCCN(C(=O)c3ccccc3)C2)CC1	20.9 µM (active)	–
Cc1c(O)cccc1C(=O)N[C@@H](CSc1ccccc1)[C@H](O)CN1C[C@H]2CCCC[C@@H]2C[C@@H]1C(=O)NC(C)(C)C	26.4 µM (active)	–
CC(C)(C)OC(=O)N[C@H]1CCCCCC=C[C@@H]2C[C@@]2(C(=O)NS(=O)(=O)C2CC2)NC(=O)[C@@H]2C[C@@H](OC(=O)N3Cc4cccc(F)c4C3)CN2C1=O	–	89.3%
O=C(CCc1ccc(O)cc1)c1c(O)cc(O)cc1O[C@@H]1O[C@H](CO)[C@H](O)[C@H](O)[C@H]1O	–	99.5%
Cc1ccc(C(C)(O)c2nc3ccccc3s2)c(C)c1 (stereo not given)	–	117%
NC(CO)(CO)CCc1ccc(Sc2cccc(OCc3ccccc3)c2)cc1Cl	13.2 µM (active)	–
COc1cc2c(cc1OC)CN(CCc1ccc(NC(=O)c3cc(OC)c(OC)cc3NC(=O)c3cnc4ccccc4c3)cc1)CC2	26.4 µM (active)	–
CCNc1cc(NC2CCC(O)CC2)nc(Nc2ccc3c(ccn3Cc3ccccc3)c2)n1 (stereo not given)	23.5 µM (active)	–
Clc1ccc(-c2nc3sccn3c2C=NOCc2ccc(Cl)c(Cl)c2)cc1	–	103%
O=C(O)[C@H]1O[C@H](Oc2cc3oc(-c4ccccc4)cc(=O)c3c(O)c2O)[C@H](O)[C@@H](O)[C@H]1O	–	98.5%
CC[C@@]1(O)C[C@H](O[C@H]2C[C@H](N(C)C)[C@H](O[C@H]3C[C@H](O)[C@H](O[C@H]4CCC(=O)[C@H](C)O4)[C@H](C)O3)[C@H](C)O2)c2c(cc3c(c2O)C(=O)c2c(O)cccc2C3=O)[C@@H]1C(=O)OC	0.526 µM (active)	–
NC(=O)c1cnc(-c2ccc(C3(N)CCC3)cc2)c(-c2ccccc2)c1	5.9 µM (active)	–
Cc1c(NC(=O)c2ccc(C(C)(C)C)cc2)cccc1-c1cn(C)c(=O)c(Nc2ccc(C(=O)N3CCOCC3)cc2)n1	14.8 µM (active)	–
COc1ccc(-c2nc(N3CCOCC3)c3sc(CN(C)c4ncc(C(=O)NO)cn4)cc3n2)cn1	0.001 µM (active)	–
N#CC1(c2ccc(NC(=O)c3cccnc3NCc3ccncc3)cc2)CCCC1	18.7 µM (active)	–
CC(C)C(C)C=CC(C)C1CCC2C3=CC=C4CC(O)CCC4(C)C3CCC21C (stereo not given)	–	116%
OC[C@H]1O[C@@H](n2cnc3c2NC=NC[C@@H]3O)C[C@H]1O	11.8 µM (active)	–
CN(C)Cc1ccc(-c2nc3cccc4c3n2CCNC4=O)cc1	20.9 µM (active)	–
COc1ccc(-n2c(C)c([N+](=O)[O-])c3ccc(O)cc32)cc1	4.69 µM (active)	–
CN(C[C@@H]1COCCO1)S(=O)(=O)Nc1ccc2ccc3ncc(-c4cnn(C)c4)cc3c(=O)c2c1	1.48 µM (active)	–
